# Screening data as filed in PubChem BioAssay.
# Most compounds without a hit are left out; they make up all but 4% or so of the library.
# GDH-TPI counter-1 – GDH-TPI coupled enzyme inhibition counter-screen; AID 588335; inhibition, % at 4.8 µM; GDH-TPI coupled enzyme counterscreen, NADH absorbance; 360,000 tested, 1.2% active; in the data active = inhibition above about 30%;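 also: 0% = DMSO wells and 100% = wells lacking the enzyme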
# RecA intein inh – inhibitors of M. tuberculosis RecA intein splicing | 290,000 tested, 0.75% active | cell-free RecA intein splicing, fluorescence | P9WHJ3 | AID 2221 | inhibition, % (concentration not given with the values); in the data active = inhibition above about 30%;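 also: 0% = vehicle wells and 100% = reference inhibitor control wells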
# Rv3671c protease – inhibitors of M. tuberculosis serine protease Rv3671c; P9WHR9; inhibition, % at 5.96 µM; 320,000 tested, 0.048% active; in the data active = inhibition above about 38%;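 also: extracellular domain of Rv3671c used as enzyme; 0% = enzyme with DMSO and 100% = no enzyme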
# FBA Mtb inh – Mtb fructose-bisphosphate aldolase inhibition; P9WQA3; purified M. tuberculosis FBA, fluorescence read-out; inhibition, % at 1 µM; 360,000 tested, 2.3% active;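 also: 0% = vehicle and 100% = reference inhibitor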
# Mtb betalactam – beta-lactam sensitization of Mtb H37Rv. M. tuberculosis H37Rv growth with meropenem, percent inhibition. inhibition, % at 25 µM. 330,000 tested, 0.27% active. AID 434955; call rule not given here;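 also: growth measured after seven days incubation then overnight dye step; 0% = bacteria only wells and 100% = bacteria with antibiotic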
# UGM FP inh – inhibitors of M. tuberculosis UDP-galactopyranose mutase; P9WIQ1; purified UGM, fluorescence polarization probe displacement; inhibition, % at 10 µM; 320,000 tested, 0.06% active; in the data active = inhibition above about 10%, passing the limit was not always enough
# Target sequence (P9WIQ1 whole entry, looked up): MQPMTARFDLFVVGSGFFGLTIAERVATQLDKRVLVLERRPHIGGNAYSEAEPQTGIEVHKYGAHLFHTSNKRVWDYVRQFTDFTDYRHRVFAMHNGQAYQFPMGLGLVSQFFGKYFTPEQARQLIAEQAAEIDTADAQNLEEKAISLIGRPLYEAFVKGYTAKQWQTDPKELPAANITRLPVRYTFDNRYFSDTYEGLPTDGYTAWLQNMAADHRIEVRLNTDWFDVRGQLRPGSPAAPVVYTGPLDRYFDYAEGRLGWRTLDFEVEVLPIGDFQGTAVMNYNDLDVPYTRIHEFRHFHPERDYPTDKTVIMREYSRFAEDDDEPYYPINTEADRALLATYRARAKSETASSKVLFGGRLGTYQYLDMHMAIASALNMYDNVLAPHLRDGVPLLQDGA
# DNA intercal FP – counter-screen: DNA intercalators; 35 tested, 60% active; AID 463198; acridine orange-DNA binding, fluorescence polarization; AC50, µM; shares compounds with UGM FP inh;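 active = fitted AC50 no greater than ten times the top concentration tested, cut at about 17 µM in these data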
# Mtb FBA inh conf – confirmation of M. tuberculosis fructose-bisphosphate aldolase inhibitors | shares compounds with FBA Mtb inh | AID 651616 | purified M. tuberculosis FBA, fluorescence read-out | inhibition, % at 1 µM | 5,600 tested, 78% active;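 also: 0% = vehicle wells and 100% = reference inhibitor wells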
# GDH-TPI counter-2 – counter-screen for M. tuberculosis FBA inhibitors: GDH-TPI coupled enzyme inhibition; shares compounds with FBA Mtb inh; GDH-TPI coupled enzyme counterscreen, fluorescence; inhibition, % at 1 µM; 5,600 tested, 81% active; AID 652141; in the data active = inhibition above about 10%
# * hit, by the source's call; i = inactive; · = no result shown; + = active, no number. Rule as the data show it, unless noted: active = inhibition above about 27%; inactive = the rest.
SMILES,GDH-TPI counter-1,RecA intein inh,Rv3671c protease,FBA Mtb inh,Mtb betalactam,UGM FP inh,Mtb FBA inh conf,GDH-TPI counter-2,others
Clc1nc(Oc2ccccc2)nc(-c2cn(-c3ccccc3)c3ccccc23)n1,14,6,0,56*,-3,0,45*,40*,
O=C(OC1C2C=CC1C1C(=O)NC21)c1ccccc1 (stereo unspecified),2,·,·,-2,·,·,·,·,
C=CCOC(=O)COc1ccc2c(C)c(C)c(=O)oc2c1C,11,1,-3,58*,96,0,32*,34*,
O=C(CSc1nc2scc(-c3ccccc3)c2c(=O)[nH]1)Nc1ccccc1,15,-1,-25,33*,-5,0,-7,-6,
O=C1c2ccccc2NC(c2ccc(-c3cccs3)o2)N1O (stereo unspecified),15,·,-7,97*,-1,3,79*,73*,
COc1cc2c(cc1NCc1ccc3c(c1)OCO3)oc1ccccc12,15,1,11,21,74,-1,·,·,
CN(C)/C=C1\C=C2C(=O)c3ccccc3N2C1=O,10,i,12,-10,-7,103*,·,·,DNA intercal FP=0.46*
CS(=O)(=O)N(CC(=O)N1CCCCCC1)c1cccc([N+](=O)[O-])c1,-2,0,6,-2,-7,-1,·,·,
S=C(Nc1cccc2ccccc12)NC1CCCCC1,-2,4,5,3,-1,0,·,·,
COC(=O)c1cccc2c1NC(=O)C2=O,10,6,-13,1,-1,2,·,·,
Cc1ccc(F)c(CNC(=O)C2CCC(=O)N(Cc3ccccn3)C2)c1F (stereo unspecified),-3,3,-7,0,-7,1,·,·,
NC(=O)C1CCN(C(=O)CN(C2CCCCC2)S(=O)(=O)c2ccc(F)cc2)CC1,1,-2,6,2,1,6,·,·,
CN(C)c1nc(-c2ccccc2)c2cnn(Cc3ccccc3)c2n1,2,-11,-13,44*,7,0,121*,112*,
OC(c1ccccc1)c1nc(/C=C/c2ccccc2)cs1 (stereo unspecified),-1,·,·,0,·,·,·,·,
COc1ccc(NS(=O)(=O)c2ccc(O)c(C(=O)OCC(=O)NC(C)C3CC4CCC3C4)c2)cc1 (stereo unspecified),16,4,-2,1,0,-1,·,·,
C[C@@H]1CN([C@@H](C)CO)S(=O)(=O)c2ccc(Br)cc2O[C@@H]1CN(C)C(=O)NC1CCCCC1,16,·,·,-3,·,·,·,·,
COC(=O)COc1cc(C)cc2oc(=O)c(CC(=O)OC)c(C)c12,9,-3,-9,93*,-6,-2,84*,66*,
c1ccc2cc3[nH]c(CN4CCOCC4)nc3cc2c1,7,1,0,103*,-2,-5,8,-6,
CCO/C=C1/C(=O)N(c2ccc(OC)cc2)C(=O)c2ccccc21,-1,3,-10,12,8,-1,·,·,
CCc1cc(=O)oc2cc(C)cc(OC(C)C(=O)NCc3cccnc3)c12 (stereo unspecified),-4,-1,7,105*,2,-3,+,154*,
CC(=O)Oc1ccc(C(=O)Nc2ccccc2NC(=O)c2ccc(OC(C)=O)cc2)cc1,-4,1,-6,2,6,-1,·,·,
COc1cccc2c1C(=O)c1c(O)c3c(c(O)c1C2=O)CC(O)(C(=O)CO)CC3OC1CC(N)C(O)C(C)O1 (stereo unspecified),·,·,·,·,·,·,·,·,DNA intercal FP=6.8*
COc1cccc(-c2nc(-c3ccc4c(c3)NC(=O)CO4)cs2)c1,-5,6,-2,0,10,-3,·,·,
COc1ccc2oc(C(=O)OCC(=O)N(C)c3ccccc3)c(C)c2c1,-2,-8,-2,35*,-4,-1,128*,101*,
CC(C)CSC1=NSC2=NC(=O)/C(=C\c3coc4ccccc4c3=O)C(=N)N12,5,-5,-17,12,0,-12,·,·,DNA intercal FP=17*
COc1ccccc1/C=N/NC(=O)c1nnn(-c2nonc2N)c1-c1ccccc1,14,-6,-5,-1,-14,4,·,·,
